In PubChem BioAssay AID588850 (Sanford-Burnham Center for Chemical Genomics, 2011):
Among all 360,000 compounds or so, about 3,100 (0.86%) were called active. The sample as a whole holds a higher share of actives than the screen did. Values without a mark were called inactive.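 Rule for the calls: active = at least 50% inhibition at 5 µM, scaled per plate between neutral and stimulator controls; inactive = the rest.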

Assay: NF-kB reporter blockers in CF airway cells – cell-based, GFP fluorescence, uHTS, primary screen (AID 588850);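 note: PAF is a Pseudomonas aeruginosa culture filtrate used as stimulus; plate controls were PAF-stimulated DMSO wells for no effect and unstimulated DMSO wells for full effect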
Settings: KKLEB NF-kB-GFP reporter, PAF-induced, GFP fluorescence overnight; at 5 µM; active compounds read high

Structure (SMILES)	inhibition
Cc1ccc(C)c(Cn2nnc3c(=O)[nH]c(C(=O)Nc4ccc(F)cc4)nc32)c1	22.5%
CCOC(=O)c1nnn2c3ccccc3c(=O)n(C)c12	-25.2%
Oc1c(C(c2cccs2)N2CCN(c3ccc(F)cc3)CC2)sc2ncnn12 (stereo not given)	17.4%
CC(C)CC1C(=O)N(Cc2cn(CC3CCCCC3)nn2)CCS(=O)(=O)N1Cc1ccc(-c2ccc(Cl)cc2)cc1 (stereo not given)	55.8% (active)
Cc1nnc(NC(=O)Nc2ccc(Cl)c(Cl)c2)s1	83.2% (active)
OC[C@@H]1CN(C2CCCC2)C[C@H](n2cnc3c(NC4CCC4)ncnc32)O1	6.2%
O=Nc1c(O)cc(O)c2ccccc12	-12.5%
CSCC[C@H](NC(=O)NC1CCCC1)C(=O)O	-10.3%
S=C(Nc1cccnc1)Nc1ccccn1	-6.9%
O=C(Nc1nc(-c2ccncc2)cs1)C1COc2ccccc2O1 (stereo not given)	53.8% (active)
CCOC(=O)C(=Cc1ccccc1OC)C(=O)OCC	26.4%
O=C(OCc1ccccc1)N1CCC2CC1c1cc(N3CCN(S(=O)(=O)c4cc(Cl)cc(Cl)c4)CC3)ccc12 (stereo not given)	10.1%
Cc1cccc(NC(=O)CCN2CC(C)CC(C)C2)c1 (stereo not given)	1.5%
O=C(Nc1ccccc1Cl)/C(Cl)=C(\Cl)S(=O)c1ccccc1 (stereo not given)	82.8% (active)
COc1cccc(N(C(=O)c2snc(C(N)=O)c2N)C(C(=O)NCC2CCCO2)c2c[nH]c3ccccc23)c1 (stereo not given)	-0.6%
CCn1c(SCC(=O)Nc2ccccc2F)nc2c(c1=O)SC(C)C2 (stereo not given)	6.5%
Cc1cn(C2CC(O)C(CO)O2)c(=O)n(CCCc2ccccc2)c1=O (stereo not given)	1.7%
C#CCN(C[C@H]1[C@H](OC(=O)NC2CCCC2)[C@H](OC(=O)NC2CCCC2)C[C@H]2C(=O)N(c3ccccc3)C(=O)[C@@H]12)S(=O)(=O)c1ccc(C)cc1	15.8%
Cc1nnc(NC(=O)CSc2nc(C3CCCCC3)nc3ccccc23)s1	22.6%
Clc1ccc(Cn2ncc3c(NCc4cccnc4)ncnc32)cc1	-7.9%

Structure (SMILES)	inhibition
CC(=O)N1CCC(C(=O)OCc2ccc(Cl)cc2)(c2ccccc2)CC1	-6.8%
CCN1CCN(C(=O)N(Cc2ccc(Cl)cc2)S(=O)(=O)c2ccc(C)cc2)CC1	3.2%
O=C1OC(Oc2ccc(Br)cc2)(c2ccccc2)c2ccccc21 (stereo not given)	50.3% (active)
CC(OC(=O)CNC(=O)c1ccc(Cl)c([N+](=O)[O-])c1)C(=O)NCc1ccco1 (stereo not given)	5.2%
O=C(NCCCN1CCN(c2ccccc2F)CC1)C1CCC(=O)N1C1CCCCC1 (stereo not given)	-1.2%
CCN(Cc1ccccc1)C(=O)CSc1nc(C)cc2c1C(=O)OC2	5%
CCNc1nc(N)nc(Oc2ccc(OCC)nn2)n1	-19.3%
Cc1ccc(NC(=O)NC(=O)CSc2nnc(-c3ccc(OC(F)F)cc3)n2N)c(C)c1	-26.2%
O=S1(=O)CC(N2CCC(Cc3ccccc3)CC2)CN1Cc1ccccc1 (stereo not given)	-8.1%
CCOC(=O)c1c(C)[nH]c(C)c1C(=O)COC(=O)/C=C/c1cccc([N+](=O)[O-])c1	-19.4%
COc1ccc(-c2cc3nc(NCCOc4ccccc4)ccn3n2)cc1	20.8%
O=C(CSc1ncnc2scc(-c3ccccc3)c12)NCc1ccc2c(c1)OCO2	13.3%
COC(=O)c1ccc(C(=O)Nc2cc(Cl)ccc2Cl)cc1NC(=O)c1ccccc1C	54% (active)
Cc1c(-c2ccccc2)n[nH]c1C(=O)N=Nc1c(O)[nH]c2ccccc12	-0.9%
O=C(COc1ccc(-n2cnnn2)cc1)Nc1ccccc1Cl	-3.5%
CC(=O)Nc1ccc(NC(=O)C(C)OC(=O)c2ccccc2C(=O)c2ccc(Cl)c([N+](=O)[O-])c2)cc1 (stereo not given)	81.1% (active)
O=C(/C(=C/c1cccc(Cl)c1)c1nc2ccccc2[nH]1)c1ccccc1	82.3% (active)
COc1ccc(NC(=S)SC)cc1OC	59.7% (active)
Nc1nnc(C2CCCC2)s1	0%
CN(C)CCN1CCN(c2cc(-c3cccc(Cl)c3)nc3ccnn23)CC1	7.8%

Structure (SMILES)	inhibition
CN(C)S(=O)(=O)c1ccc(N2CCCC2)c(C(=O)Nc2ccc(Br)cc2F)c1	21.3%
CC(C)Cc1nn2c(=O)cc(O)nc2s1	-9.2%
O=C(Nc1ccccc1)c1ccccc1Br	-3.5%
CCOC(=O)CSc1ccccn1	-2.8%
CN=C(NC#N)NCCSCc1nc[nH]c1C	-4.5%
COc1cccc(CCNC(=O)COc2cccc3c2OC(C)(C)C3)c1	17.3%
Cc1cc2nc(-c3ccco3)c(Cc3cccc(F)c3)n2c(C)c1Br	62.5% (active)
CCOC(=O)c1sc2nc(C)nc(SCC(N)=O)c2c1C	11.9%
CC(=O)OCC(COC(C)=O)OC(C)=O	-7.3%
NC(=O)COc1ccccc1C(=O)NC12CC3CC(CC(C3)C1)C2	3.5%
O=C(NC1=CC(=O)c2ccccc2C1=O)c1ccccc1	84.9% (active)
COC(=O)c1c(C)[nH]c(C(=O)/C=C/c2ccc(Cl)cc2)c1C	3.1%
Cc1ccc(NS(=O)(=O)c2ccc3c(c2)oc(=O)n3C)c(C)c1	21.8%
Cc1ccc(-c2csc(NC(=O)C3=COCCO3)n2)cc1C	-43.3%
O=C(O)CSCC(=O)Nc1ccc(C(F)(F)F)cc1	-2.9%
O=C(Nc1cccc2ccccc12)NC1CC1	-3.5%
CC(=O)Nc1c2c(nn1-c1cccc(C)c1)CSC2	3.9%
CC(=O)c1ccc(-c2cnc3c(NC=O)cc(-c4cccc(NS(C)(=O)=O)c4)cn23)cc1	74.7% (active)
O=C(CCc1ccc(O)cc1)NN=Cc1cc(Br)ccc1O	-5%
O=Cc1ccc(OCc2cn3ccccc3n2)cc1	-22.3%
